This note sets out measurements from PubChem BioAssay (EPA / NIEHS).

Inconclusive results are not listed. Active and inactive are the calls of the source. The calls were made as follows, unless noted: active = hit-call score of the fitted dose curve at least 0.9, where 1 is the maximum; inactive = score below 0.9.

The target in assay [1] is Paired box protein Pax-6 (Homo sapiens) (UniProt P26367). Description: ATG_Pax6_CIS: Attagene CIS-FACTORIAL HepG2 Assay for human Paired Box 6 (PAX6) (AID 2282956). Conditions: HepG2 CIS-FACTORIAL PAX6 reporter transcription, RNA readout; actives raise or lower the signal. In outline:
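After twenty-four hours of chemical exposure, transfected HepG2 cells are harvested for RNA. Cis-promoter reporter transcripts are amplified, fluorescently labelled and sized by capillary electrophoresis, with gain and loss of signal scored against DMSO.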

The nature of assay [2]: ATG_PXRE_CIS: Attagene CIS-FACTORIAL HepG2 Assay for human Pregnane X Receptor Element (PXRE) (AID 2282957). Conditions: HepG2 Attagene CIS-FACTORIAL PXRE reporter, mRNA; actives raise or lower the signal. Put shortly:
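Cells: HepG2, transiently transfected reporter units under cis promoter control. Exposure: 24 h. Detection: reporter mRNA via RT-PCR/CE fluorescence; bidirectional fitting, DMSO-referenced.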

A short description of assay [3]: ATG_PPRE_CIS: Attagene CIS-FACTORIAL HepG2 Assay for human Peroxisome Proliferator-activated Response Element (PPRE) (AID 2282958). Conditions: HepG2 PPRE cis-element reporter, Attagene transcription factor profiling; actives raise or lower the signal. In outline:
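In this cell-based multiplex, a PPRE cis element drives a reporter sequence in transiently transfected HepG2 cells. Following 24 h treatment, labeled cDNA amplicons are sized and quantified by capillary electrophoresis, with DMSO defining baseline.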

A short description of assay [4]: ATG_RORE_CIS: Attagene CIS-FACTORIAL HepG2 Assay for human RAR-related Orphan Receptor Element (RORE) (AID 2282959). Conditions: HepG2 Attagene cis-factorial RORE reporter, mRNA; actives raise or lower the signal. Put shortly: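 Endogenous factor activity at a cis response element is read as reporter transcript levels in HepG2 cells, 24 h post-dose. Transcripts are quantified by RT-PCR with capillary electrophoresis, and data fitted in both directions against DMSO.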

In assay [5] the target is Transcription factor Sp1 (Homo sapiens) (UniProt P08047). The assay is described as follows: ATG_Sp1_CIS: Attagene CIS-FACTORIAL HepG2 Assay for human Specificity Protein 1 (Sp1) (AID 2282961). The note with it: HepG2 Sp1 cis-reporter transcription, actives raise or lower the signal. In outline:
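Cells: HepG2, transiently transfected with cis-regulated multiplexed reporters. Exposure: 24 h. Detection: reporter transcripts amplified, fluorescently labeled, restriction-digested and sized by capillary electrophoresis. Analysis: bidirectional fit relative to DMSO.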

A short description of assay [6]: ATG_SREBP_CIS: Attagene CIS-FACTORIAL HepG2 Assay for human Sterol Regulatory Element Binding (SREBP) (AID 2282962). Conditions: HepG2 Attagene cis-factorial SREBP reporter, mRNA; actives raise or lower the signal. In outline: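 Twenty-four hours after chemical dosing of transfected HepG2 cultures, reporter RNA was converted to cDNA, amplified, end-labelled with 6-FAM and resolved by capillary electrophoresis. Responses were fitted relative to DMSO.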

Assay [7] addresses Signal transducer and activator of transcription 3 (Homo sapiens) (UniProt P40763). Description: ATG_STAT3_CIS: Attagene CIS-FACTORIAL HepG2 Assay for human Signal Transducer and Activator of Transcription 3 (STAT3) (AID 2282963). The note with it: HepG2, Attagene cis-factorial STAT3 reporter transcription; actives raise or lower the signal. Put shortly: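 After a 24 h compound incubation, total RNA from MRTU-transfected HepG2 cells was converted to cDNA and reporter sequences PCR-amplified, labelled and profiled by capillary electrophoresis. Gain and loss of signal were referenced to DMSO.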

The nature of assay [8]: ATG_TA_CIS: Attagene CIS-FACTORIAL HepG2 Assay for human TA Basal Promoter (AID 2282964). The note with it: HepG2 Attagene CIS-factorial TA basal promoter reporter; actives raise or lower the signal. In outline:
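Multiplexed mRNA reporter assay, HepG2, 24 h. Reporter cDNA amplified, 6-FAM primer-extended, HpaI-cut, CE-sized; DMSO = negative control and baseline.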

Assay [9] can be described thus: ATG_TCF_b_cat_CIS: Attagene CIS-FACTORIAL HepG2 Assay for human T-Cell-Factor with beta-catenin (TCF/b-cat) (AID 2282965). The note with it: HepG2 TCF/beta-catenin cis-reporter transcription, actives raise or lower the signal. In outline:
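Measured: reporter mRNA in HepG2 transiently transfected with cis-promoter reporter units, 24 h after chemical addition. Fitting was bidirectional, DMSO as negative control.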

Assay [10] is described as follows: ATG_TAL_CIS: Attagene CIS-FACTORIAL HepG2 Assay for human TAL Basal Promoter (AID 2282966).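 Also: background control endpoint measuring basal TAL promoter reporter mRNA not a specific factor.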 Conditions: HepG2 Attagene cis-factorial TAL promoter reporter; actives raise or lower the signal. Put shortly:
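RT-PCR plus capillary electrophoresis quantifies reporter mRNA induction in transiently transfected HepG2 cells after 24 h chemical treatment. DMSO serves as negative control and baseline for bidirectional fitting.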

A short description of assay [11]: ATG_TGFb_CIS: Attagene CIS-FACTORIAL HepG2 Assay for human Transforming Growth Factor (TGF) (AID 2282967). Conditions: HepG2 Attagene CIS TGFb reporter, mRNA transcription; actives raise or lower the signal. Put shortly: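 Transcript-level reporter readout: HepG2 transfectants, 24 h exposure, RNA to cDNA, reporter-specific PCR, fluorescent primer extension, capillary sizing against ROX standards. Gain- or loss-of-signal relative to DMSO.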

The nature of assay [12]: ATG_VDRE_CIS: Attagene CIS-FACTORIAL HepG2 Assay for human Vitamin D Receptor Element (VDRE) (AID 2282968). The note with it: HepG2 VDRE cis-reporter transcription, actives raise or lower the signal. In outline: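 In transiently transfected HepG2 liver cells, gain or loss of reporter mRNA after 24 h exposure is scored relative to DMSO, using fluorescence detection by capillary electrophoresis of RT-PCR products.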

The target in assay [13] is Steroid hormone receptor ERR1 (Homo sapiens) (UniProt P11474). The assay is described as follows: ATG_ERRa_TRANS: Attagene TRANS-FACTORIAL HepG2 Assay for human Estrogen-Related Receptor alpha (ERRa) (AID 2282971; active = hit-call score of the fitted dose curve at least 0.9, where 1 is the maximum). Conditions: HepG2 Attagene TRANS reporter, ERRa transactivation. Put shortly: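 Reporter transcripts from ERRa-Gal4 chimera activity measured in transiently transfected human HepG2 cells 24 hours after dosing, using RT-PCR with 6-FAM primer extension, HpaI digestion and capillary electrophoresis; DMSO is baseline.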
Chain of Steroid hormone receptor ERR1 (Homo sapiens) (P11474 whole entry, looked up, the tested form may be a part): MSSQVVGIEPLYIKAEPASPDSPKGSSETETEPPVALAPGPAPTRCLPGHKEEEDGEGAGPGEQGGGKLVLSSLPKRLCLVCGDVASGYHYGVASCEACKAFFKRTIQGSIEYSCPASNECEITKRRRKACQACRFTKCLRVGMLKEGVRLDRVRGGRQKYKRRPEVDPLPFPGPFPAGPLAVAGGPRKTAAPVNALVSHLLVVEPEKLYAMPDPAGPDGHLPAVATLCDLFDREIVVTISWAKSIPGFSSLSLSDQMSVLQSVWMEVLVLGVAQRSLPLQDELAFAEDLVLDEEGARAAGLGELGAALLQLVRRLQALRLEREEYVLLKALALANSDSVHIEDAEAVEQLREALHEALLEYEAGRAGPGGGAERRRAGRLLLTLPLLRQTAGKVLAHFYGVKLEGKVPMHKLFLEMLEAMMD

In assay [14] the target is X-box-binding protein 1 (Homo sapiens) (UniProt P17861). Description: ATG_Xbp1_CIS: Attagene CIS-FACTORIAL HepG2 Assay for human X-box Binding Protein 1 (XBP1) (AID 2282972). The note with it: HepG2 XBP1 cis-element reporter, Attagene multiplex; actives raise or lower the signal. In outline: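 After a 24-hour chemical exposure of HepG2 cells carrying cis-regulated reporters, reporter mRNA levels are assessed. Quantification uses RT-PCR, 6-FAM labelling and capillary electrophoresis. Gain- or loss-of-signal is fitted against DMSO.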
Chain of X-box-binding protein 1 (Homo sapiens) (P17861 whole entry, looked up): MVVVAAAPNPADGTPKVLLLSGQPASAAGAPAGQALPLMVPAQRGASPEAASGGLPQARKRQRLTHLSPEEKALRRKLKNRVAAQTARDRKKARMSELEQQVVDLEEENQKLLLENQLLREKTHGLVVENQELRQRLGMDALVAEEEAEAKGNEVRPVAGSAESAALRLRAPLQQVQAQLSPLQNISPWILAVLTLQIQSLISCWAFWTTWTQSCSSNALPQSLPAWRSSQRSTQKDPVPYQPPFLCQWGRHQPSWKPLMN

Assay [15] in a line: ATG_Sox_CIS: Attagene CIS-FACTORIAL HepG2 Assay for human SRY-box transcription factor (SOX) (AID 2282960). Conditions: HepG2 Attagene cis-factorial SOX reporter, mRNA; actives raise or lower the signal. In outline:
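Measures mRNA induction of a SOX1-associated reporter in HepG2 after 24 h dosing. Fluorescently labelled RT-PCR fragments are separated by capillary electrophoresis, and gain or loss relative to DMSO control is fitted.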

Assay [16] deals with Estrogen receptor (Homo sapiens) (UniProt P03372). Description: ATG_ERa_TRANS: Attagene TRANS-FACTORIAL HepG2 Assay for human Estrogen Receptor alpha (ERa) (AID 2282970; active = hit-call score of the fitted dose curve at least 0.9, where 1 is the maximum). The note with it: HepG2 Attagene TRANS ERa GAL4 reporter, mRNA. In outline: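 Cells: HepG2, transiently transfected. Construct: GAL4-UAS reporter units regulated by exogenous NR-Gal4 chimeras. Time: 24 h. Detection: reporter mRNA by RT-PCR, capillary electrophoresis, fluorescence. Baseline: DMSO, upward fitting.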
Chain of Estrogen receptor (Homo sapiens) (P03372 whole entry, looked up, the tested form may be a part): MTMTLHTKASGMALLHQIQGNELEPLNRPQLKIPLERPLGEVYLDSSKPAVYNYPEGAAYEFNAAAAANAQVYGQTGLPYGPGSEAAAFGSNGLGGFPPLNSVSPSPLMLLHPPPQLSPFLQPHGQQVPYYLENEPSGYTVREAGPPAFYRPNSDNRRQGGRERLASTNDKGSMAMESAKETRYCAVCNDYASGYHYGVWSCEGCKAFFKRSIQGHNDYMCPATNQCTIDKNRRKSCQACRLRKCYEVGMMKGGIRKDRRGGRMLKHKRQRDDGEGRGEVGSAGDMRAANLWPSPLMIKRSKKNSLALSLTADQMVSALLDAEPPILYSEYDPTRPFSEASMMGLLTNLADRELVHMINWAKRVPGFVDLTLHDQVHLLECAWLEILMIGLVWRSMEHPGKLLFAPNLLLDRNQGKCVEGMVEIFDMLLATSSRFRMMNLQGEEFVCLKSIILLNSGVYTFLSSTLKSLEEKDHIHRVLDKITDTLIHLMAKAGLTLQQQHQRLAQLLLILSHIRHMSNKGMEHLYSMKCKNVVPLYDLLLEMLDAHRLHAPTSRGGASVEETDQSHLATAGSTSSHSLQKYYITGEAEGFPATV

Assay [17] concerns the target Androgen receptor (Homo sapiens) (UniProt P10275). The assay is described as follows: ATG_AR_TRANS: Attagene TRANS-FACTORIAL HepG2 Assay for human Androgen Receptor (AR) (AID 2282973; active = hit-call score of the fitted dose curve at least 0.9, where 1 is the maximum). The note with it: HepG2 Attagene TRANS-FACTORIAL AR reporter transcription. In outline:
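Transcriptional activity of an exogenous AR–Gal4 fusion read as GAL4-UAS reporter transcript levels in transfected human HepG2 cells after 24 h dosing. Detection via RT-PCR, 6-FAM labelling, HpaI digest and capillary electrophoresis; increase over DMSO baseline.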

Assay [18] can be described thus: ATG_M_19_TRANS: Attagene TRANS-FACTORIAL HepG2 Assay for M19 Transcription Factor (Internal Marker) (AID 2282974; active = hit-call score of the fitted dose curve at least 0.9, where 1 is the maximum). Conditions: HepG2 Attagene TRANS-FACTORIAL M19 internal marker reporter. In outline: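 Reporter mRNA induction was measured in transfected HepG2 cells 24 h after dosing. Endpoint fitted upward relative to DMSO and serves as a background control within the multiplexed TRANS panel.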

In assay [19] the target is Nuclear receptor subfamily 1 group I member 3 (Homo sapiens) (UniProt Q14994). The assay is described as follows: ATG_CAR_TRANS: Attagene TRANS-FACTORIAL HepG2 Assay for human Constitutive Androstane Receptor (CAR) (AID 2282969; active = hit-call score of the fitted dose curve at least 0.9, where 1 is the maximum;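 also: activators raise reporter mRNA above DMSO so AC50 marks induction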). The note with it: HepG2 Attagene TRANS-FACTORIAL CAR reporter. In outline: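 Readout is reporter mRNA induction, quantified by fluorescent primer extension and capillary electrophoresis after RT-PCR. Cells were HepG2 transiently carrying chimeric NR-Gal4 constructs with GAL4-UAS reporters, treated for 24 h; activity scored upward from DMSO.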
Chain of Nuclear receptor subfamily 1 group I member 3 (Homo sapiens) (Q14994 whole entry, looked up, the tested form may be a part): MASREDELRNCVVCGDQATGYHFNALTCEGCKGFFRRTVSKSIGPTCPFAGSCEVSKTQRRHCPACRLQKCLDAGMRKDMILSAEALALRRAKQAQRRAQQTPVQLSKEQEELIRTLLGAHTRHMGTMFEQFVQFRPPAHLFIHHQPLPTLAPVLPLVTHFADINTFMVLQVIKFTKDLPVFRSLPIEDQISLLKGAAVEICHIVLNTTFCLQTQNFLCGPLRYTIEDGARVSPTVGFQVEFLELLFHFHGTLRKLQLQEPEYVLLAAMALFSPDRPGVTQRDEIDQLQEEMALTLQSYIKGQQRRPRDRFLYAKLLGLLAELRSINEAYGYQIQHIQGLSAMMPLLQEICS

Chain of Signal transducer and activator of transcription 3 (Homo sapiens) (P40763 whole entry, looked up): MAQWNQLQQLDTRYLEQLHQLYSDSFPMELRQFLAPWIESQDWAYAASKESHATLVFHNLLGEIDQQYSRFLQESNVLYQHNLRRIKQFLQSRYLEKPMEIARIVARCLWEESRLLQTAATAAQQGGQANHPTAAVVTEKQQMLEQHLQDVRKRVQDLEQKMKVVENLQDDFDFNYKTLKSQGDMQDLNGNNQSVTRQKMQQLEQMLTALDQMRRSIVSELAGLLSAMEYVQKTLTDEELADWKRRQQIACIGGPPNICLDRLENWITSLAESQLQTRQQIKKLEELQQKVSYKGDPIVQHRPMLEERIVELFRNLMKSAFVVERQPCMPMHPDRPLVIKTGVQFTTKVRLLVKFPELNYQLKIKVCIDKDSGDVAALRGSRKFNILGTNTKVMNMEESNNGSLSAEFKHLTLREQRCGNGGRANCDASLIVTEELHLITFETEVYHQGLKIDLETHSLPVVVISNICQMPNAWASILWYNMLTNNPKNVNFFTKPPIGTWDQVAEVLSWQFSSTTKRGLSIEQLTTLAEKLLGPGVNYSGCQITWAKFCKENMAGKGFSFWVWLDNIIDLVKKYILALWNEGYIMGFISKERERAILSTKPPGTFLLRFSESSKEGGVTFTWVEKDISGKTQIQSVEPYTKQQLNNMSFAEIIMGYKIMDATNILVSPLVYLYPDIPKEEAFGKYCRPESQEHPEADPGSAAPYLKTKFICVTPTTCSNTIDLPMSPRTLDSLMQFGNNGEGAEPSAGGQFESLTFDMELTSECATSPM
Chain of Transcription factor Sp1 (Homo sapiens) (P08047 whole entry, looked up): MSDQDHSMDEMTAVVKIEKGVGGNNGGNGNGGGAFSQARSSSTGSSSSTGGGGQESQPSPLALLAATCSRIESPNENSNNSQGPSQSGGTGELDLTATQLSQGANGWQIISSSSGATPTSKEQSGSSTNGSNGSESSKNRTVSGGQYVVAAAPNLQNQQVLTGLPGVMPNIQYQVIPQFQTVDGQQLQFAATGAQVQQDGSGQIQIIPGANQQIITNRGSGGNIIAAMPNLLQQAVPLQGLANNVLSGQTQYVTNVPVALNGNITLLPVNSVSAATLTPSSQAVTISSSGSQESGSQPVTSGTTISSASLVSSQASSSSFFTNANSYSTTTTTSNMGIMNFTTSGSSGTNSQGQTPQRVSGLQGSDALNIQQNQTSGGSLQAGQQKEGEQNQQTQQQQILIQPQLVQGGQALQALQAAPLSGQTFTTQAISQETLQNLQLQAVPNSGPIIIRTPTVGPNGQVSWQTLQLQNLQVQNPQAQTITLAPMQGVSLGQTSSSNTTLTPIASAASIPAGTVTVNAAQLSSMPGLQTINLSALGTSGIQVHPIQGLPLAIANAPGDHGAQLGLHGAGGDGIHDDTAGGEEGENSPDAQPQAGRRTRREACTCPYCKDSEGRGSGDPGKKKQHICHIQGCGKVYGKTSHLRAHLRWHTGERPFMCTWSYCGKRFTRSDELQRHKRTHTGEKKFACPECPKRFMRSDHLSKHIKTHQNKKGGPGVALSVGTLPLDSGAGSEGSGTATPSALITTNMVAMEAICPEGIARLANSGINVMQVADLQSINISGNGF
Chain of Paired box protein Pax-6 (Homo sapiens) (P26367 whole entry, looked up): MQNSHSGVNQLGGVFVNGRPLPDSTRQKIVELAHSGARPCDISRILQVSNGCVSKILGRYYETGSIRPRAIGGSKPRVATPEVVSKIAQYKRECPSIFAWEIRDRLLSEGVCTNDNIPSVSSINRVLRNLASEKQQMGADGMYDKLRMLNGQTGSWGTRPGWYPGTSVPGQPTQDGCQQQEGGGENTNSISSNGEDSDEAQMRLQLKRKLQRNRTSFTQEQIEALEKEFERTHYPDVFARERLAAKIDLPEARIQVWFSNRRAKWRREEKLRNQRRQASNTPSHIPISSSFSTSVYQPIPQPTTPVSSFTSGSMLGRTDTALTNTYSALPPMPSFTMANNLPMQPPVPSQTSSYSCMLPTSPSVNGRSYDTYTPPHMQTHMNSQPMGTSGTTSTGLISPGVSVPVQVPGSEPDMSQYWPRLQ
Chain of Androgen receptor (Homo sapiens) (P10275 whole entry, looked up, the tested form may be a part): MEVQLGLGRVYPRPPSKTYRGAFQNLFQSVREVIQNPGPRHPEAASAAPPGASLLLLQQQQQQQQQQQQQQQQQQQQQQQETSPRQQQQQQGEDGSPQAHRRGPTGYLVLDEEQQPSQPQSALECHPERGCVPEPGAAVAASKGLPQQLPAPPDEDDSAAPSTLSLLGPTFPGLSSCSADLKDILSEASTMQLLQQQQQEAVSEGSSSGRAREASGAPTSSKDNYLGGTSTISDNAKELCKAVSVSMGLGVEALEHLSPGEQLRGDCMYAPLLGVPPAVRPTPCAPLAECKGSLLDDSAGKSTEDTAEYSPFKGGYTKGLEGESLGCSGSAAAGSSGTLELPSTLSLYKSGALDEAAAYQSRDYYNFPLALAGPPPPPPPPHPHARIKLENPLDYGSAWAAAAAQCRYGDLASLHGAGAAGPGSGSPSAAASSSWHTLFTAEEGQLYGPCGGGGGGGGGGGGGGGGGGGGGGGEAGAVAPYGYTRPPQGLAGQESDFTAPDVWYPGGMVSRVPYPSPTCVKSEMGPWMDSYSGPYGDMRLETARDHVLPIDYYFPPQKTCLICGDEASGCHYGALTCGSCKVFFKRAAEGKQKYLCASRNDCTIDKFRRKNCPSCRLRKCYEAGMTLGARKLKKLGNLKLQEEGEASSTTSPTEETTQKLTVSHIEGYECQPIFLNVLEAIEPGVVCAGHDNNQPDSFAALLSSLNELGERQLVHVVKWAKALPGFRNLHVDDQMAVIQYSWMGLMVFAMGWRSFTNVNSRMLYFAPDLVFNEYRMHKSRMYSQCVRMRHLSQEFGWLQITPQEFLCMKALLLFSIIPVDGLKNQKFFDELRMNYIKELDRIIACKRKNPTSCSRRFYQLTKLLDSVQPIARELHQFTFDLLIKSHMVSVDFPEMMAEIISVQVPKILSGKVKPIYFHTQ

With `CN(C)C(=O)Cl`, the compound was classed as inactive in assay [1], in assay [2], in assay [3], in assay [4], in [5] and in assay [6]. Further, the result in [7], in [8], in assay [9], in assay [10], in assay [11] and in [12] was inactive. For the same compound, the compound was called inactive in assay [13] and in [14].

Take `CCN(CC)c1ccccc1`: the compound was classed as inactive in assay [1], in assay [2], in [4], in assay [15], in assay [5] and in assay [6]. The outcome in [7], in assay [8], in assay [9], in assay [10], in [11] and in assay [12] was inactive. For the same compound, the compound was called inactive in [16], in assay [14], in assay [17] and in assay [18].

`CC1(C)CN=C(NN=C(/C=C/c2ccc(C(F)(F)F)cc2)/C=C/c2ccc(C(F)(F)F)cc2)NC1`: the compound was called inactive in assay [1], in assay [4], in assay [12], in assay [19], in assay [14] and in assay [18]. For the same compound, the half-maximal activity concentration (AC50) (commonly the concentration giving half of the maximal activity seen) was 4.77 µM (active) in assay [2]; 3.92 µM (active) in [3]; 16.6 µM (active) in assay [5]; 19.7 µM (active) in assay [6]; 20.2 µM (active) in assay [7]; 3.76 µM (active) in assay [8]. Also, the AC50 in assay [9] was 19.4 µM (active); in assay [10], 4.22 µM (active); in [11], 11.1 µM (active); in assay [16], 4.59 µM (active).

With `O=C(O)C(Cl)Cl`, the compound was called inactive in assay [1], in [2], in [3], in assay [4], in assay [15] and in assay [5]. The compound was called inactive in assay [6], in [7], in assay [8], in [9], in assay [10] and in assay [11]. Also, in assay [14], the outcome was inactive.

Regarding `NC(=O)C(F)(F)C(F)(F)F`, the compound was called inactive in assay [1], in assay [2], in [3], in assay [4], in [15] and in assay [5]. The call in [6], in assay [7], in assay [8], in assay [9], in assay [10] and in [11] was inactive. The call in assay [12], in assay [16], in assay [13], in assay [14], in [17] and in assay [18] was inactive.

Turning to `CCOP(=O)(O)C(N)=O`, the compound was called inactive in assay [1], in assay [3], in assay [15], in [5], in assay [6] and in assay [7]. Moreover, the compound was called inactive in assay [8], in assay [9], in assay [10], in assay [11], in assay [12] and in assay [19]. Besides, the compound was classed as inactive in [16], in assay [14] and in assay [18]. Moreover, the AC50 in assay [2] was 47.9 µM (active).
